The source made the active and inactive calls. No rule for the calls is given here.
The compounds below were run against Pantothenate synthetase (Mycobacterium tuberculosis (strain ATCC 25618 / H37Rv)) (UniProt P9WIL5) (assay: Coupled enzyme confirmation of inhibitors against recombinant Mtb PanC (AID 375;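 also: 0% = full reaction with vehicle and 100% = no enzyme background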)). Conditions: coupled enzyme assay; at 10 µM, stronger effect = higher value.
Pantothenate synthetase (Mycobacterium tuberculosis (strain ATCC 25618 / H37Rv)), sequence (P9WIL5 whole entry, looked up): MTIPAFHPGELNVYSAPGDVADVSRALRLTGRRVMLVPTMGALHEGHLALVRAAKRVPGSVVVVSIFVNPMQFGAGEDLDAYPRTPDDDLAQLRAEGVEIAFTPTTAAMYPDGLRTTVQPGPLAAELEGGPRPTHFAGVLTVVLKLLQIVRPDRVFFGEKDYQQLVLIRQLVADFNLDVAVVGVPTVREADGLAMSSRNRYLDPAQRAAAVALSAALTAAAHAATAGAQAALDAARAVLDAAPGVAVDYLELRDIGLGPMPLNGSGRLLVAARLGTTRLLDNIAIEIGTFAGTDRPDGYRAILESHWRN

| SMILES | inhibition |
| --- | --- |
| c1ccc(-c2cn3cccnc3n2)cc1 | 0% (inactive) |
| c1cn(C23CC4CC(CC(C4)C2)C3)cn1 | 0% (inactive) |
| Cn1c(CN2CCOCC2)nnc1SCC(=O)NCCc1ccccc1 | 0% (inactive) |
| CCCCc1cc(=O)oc2cc(OCC(=O)N(CC)CC)c(Cl)cc12 | 0% (inactive) |
| COc1cccc(-c2nc(CS(=O)(=O)CC(=O)NCc3ccc(Cl)cc3)c(C)o2)c1 | 0% (inactive) |
| O=C(N1CCN(c2ccccc2F)CC1)C12CC3CC(CC(C3)C1)C2 | 0% (inactive) |
| Cc1cccc(NC(=O)CSc2nnc(-c3cc(C)n(-c4ccccc4)c3C)o2)c1C | 0% (inactive) |
| Cc1nc(N2CCOCC2)[nH]c(=O)c1CCC(C)C | 8% (inactive) |
| COc1ccc(CN(C(=O)CNC(=O)c2ccco2)C(C(=O)NC2CCCC2)c2ccco2)cc1 (stereo not drawn) | 5% (inactive) |
| C=C(C)Cn1c(CCCNC(=O)C(C)(C)C)nc2ccccc21 | 0% (inactive) |
| COc1cccc(/C(O)=C2/C(=O)C(=O)N(CCN3CCOCC3)C2c2cccnc2)c1 (stereo not drawn) | 1% (inactive) |
| COc1ccc(-n2ncc3c(NCc4cccs4)ncnc32)cc1 | 0% (inactive) |
| CNCCCN1c2ccccc2CCc2ccccc21 | 0% (inactive) |
| Cc1ccccc1-n1c(=O)cc(NCc2ccc3c(c2)OCO3)[nH]c1=O | 2% (inactive) |
| COc1cc(NC(=O)CN(c2cc(C)cc(C)c2)S(=O)(=O)c2c(C)noc2C)cc(OC)c1 | 0% (inactive) |
| CCOC(=O)c1ccc(N2C(=O)CC(N(C)CCc3ccc(OC)c(OC)c3)C2=O)cc1 (stereo not drawn) | 2% (inactive) |
| Cn1c(=N)c(S(=O)(=O)c2ccccc2)cc2c(=O)n3ccccc3nc21 | 2% (inactive) |
| CCN(CC)CCNC(=O)CCn1c(=S)[nH]c2cc3c(cc2c1=O)OCO3 | 0% (inactive) |
| Cc1ccccc1-c1nc(CN2CCC(C(=O)N3CCC(C(N)=O)CC3)CC2)c(C)o1 | 0% (inactive) |
| CN(c1ccccc1C(N)=O)S(=O)(=O)c1ccccc1 | 10% (inactive) |
| O=C(CCCN1C(=O)c2ccccc2C1=O)N1CCC(c2ccccc2)C1 (stereo not drawn) | 4% (inactive) |
| O=C1c2oc3ccccc3c(=O)c2C(c2cccnc2)N1Cc1ccco1 (stereo not drawn) | 0% (inactive) |
| COC(=O)c1[nH]c2ccc(F)cc2c1NS(=O)(=O)c1ccc(OC)cc1OC | 14% (inactive) |

Source: PubChem BioAssay
